# Values without a mark were called inactive. Activity calls are given as the source filed them. Rule as the data show it: active = nuclear beta-catenin stimulation mostly above about 4.2% (no sharp cut-off); inactive = mostly below about 10%.
# Test: stimulators of nuclear beta-catenin in C2C12, primary screen, imaging, WNT3A-conditioned medium, mouse C2C12, NPC library (AID 1117326); also: reference of the scale not given here
# Settings: at 10 µM, hits give high values
row,SMILES,nuclear beta-catenin stimulation
1,Cc1cc(C)cc(OCC2CNC(=O)O2)c1 (stereo not drawn),-0.1%
2,Cn1c(=O)c2c(ncn2CCO)n(C)c1=O,2.5%
3,CCN1CCN(C(=O)N[C@@H](C(=O)N[C@@H]2C(=O)N3C(C(=O)O)=C(CSc4nnnn4C)CS[C@H]23)c2ccc(O)cc2)C(=O)C1=O,-0.5%
4,CC(C)N=C(N)/N=C(\N)Nc1ccc(Cl)cc1,1.1%
5,CCOC(=O)NNc1nncc2ccccc12,3.8%
6,CCC(Cc1c(I)cc(I)c(N)c1I)C(=O)O (stereo not drawn),1.2%
7,O=C(O)c1ccccc1O,0.5%
8,Cc1ccc(C(=O)C(C)CN2CCCCC2)cc1 (stereo not drawn),1.5%
9,CC(Cc1cccc(C(F)(F)F)c1)NCCOC(=O)c1ccccc1 (stereo not drawn),2.3%
10,COc1c2occc2c(OC)c2c(=O)cc(C)oc12,2.2%
11,CC(=O)NCCCCCC(=O)O,0.2%
12,C[N+]12CCC(CC1)C(OC(=O)C(O)(c1ccccc1)c1ccccc1)C2 (stereo not drawn),1.4%
13,CC(C)(Oc1ccc(Cl)cc1)C(=O)O,1.8%
14,CCN(CC)CCOc1ccc(/C(=C(\Cl)c2ccccc2)c2ccccc2)cc1,40.9% (active)
15,COc1ccc2cc1Oc1ccc(cc1)C[C@H]1c3c(cc4c(c3Oc3cc5c(cc3OC)CCN(C)[C@@H]5C2)OCO4)CCN1C,64.7% (active)
16,COc1cc(NS(=O)(=O)c2ccc(N)cc2)ncn1,3%
17,NC(=O)NC(=O)Cc1ccccc1,0.2%
18,Cc1cc(O)cc(C)c1Cl,-0.1%

# — PubChem BioAssay
